# Laboratory results published in PubChem BioAssay AID488794 (Sanford-Burnham Center for Chemical Genomics, 2010).
# Out of some 1,000 compounds screened, about 550 (55%) were called active. The set was probably picked from earlier hits. These entries were drawn from the full list. Unmarked numbers belong to inactive results. Cut-off read from the data, not from the text of the source: active = inhibition above about 50%; inactive = the rest.
# Assay: NALP3 inhibitors in yeast, repeat test, confirmation, luminescence, single concentration, retest (AID 488794)
# Details: yeast expressing human NALP3, luminescence read-out; at 10 µM; active compounds read high
row,Structure (SMILES),inhibition
1,Cc1ccc(-c2nn(C(C)(C)C)c3ncnc(N)c23)cc1,63.2% (active)
2,Fc1ccccc1-c1cc2cc3c(cc2cn1)OCO3,39%
3,CCSc1nc2sc3c(c2c(=O)n1-c1ccc(C)cc1)CCN(C)C3,44.3%
4,Cc1ccc(OCc2nc3ccccc3n2C)cc1,57.2% (active)
5,Cc1ccc(OCc2nc(C#N)c(N3CCCC3)o2)cc1,53.5% (active)
6,CCc1noc(C)c1C(=O)Nc1nc2ccc(OC)cc2s1,55.5% (active)
7,Cn1c(=NC(=O)c2ccco2)sc2cccc(F)c21,34.1%
8,O=C(Nc1ccc2oc(-c3ccccc3F)nc2c1)c1ccco1,71.3% (active)
9,O=C(Nc1ccc(Oc2ccccc2)cc1)c1ccco1,35.9%
10,O=C(Oc1c(-c2ccco2)oc2ccccc2c1=O)c1cccnc1,68.5% (active)
11,Cc1ccc(CSc2nsc(C)c2C#N)cc1,48.2%
12,CC(=NCc1ccc2c(c1)OCO2)C1=C(O)c2ccccc2C1=O,63.9% (active)
13,O=[N+]([O-])/C=C/c1ccc2c(ccn2Cc2ccccc2)c1,96.3% (active)
14,CC1(C)CCSC(/C=C/c2ccccc2)=N1,79.8% (active)
15,CC(=O)[C@@]12O[C@@H]1C[C@H]1[C@@H]3CC[C@H]4C[C@@H](O)CC[C@]4(C)[C@H]3CC[C@@]12C,38.2%
16,Cc1cc(C)c(/C=C2\C(=O)Nc3ccccc32)[nH]1,36.6%
17,Cc1cc(C(=O)COc2ccc(Br)cc2F)c(C)n1C1CC1,49.4%
18,Cc1cccc(NC(=S)NC(=O)c2ccc(Br)o2)c1,65.7% (active)
19,O=[N+]([O-])c1c(NCCO)cc(Sc2nc3ccccc3s2)c2nonc12,48%
20,CCCNc1ncnc2sc(C)c(C)c12,36.4%
21,Cc1c(C(=O)N2CCCc3ccccc32)oc2ccccc12,47.9%
22,O=C(Nc1ccccc1Cl)/C(Cl)=C(\Cl)S(=O)c1ccccc1 (stereo unspecified),74.7% (active)
23,CC(C)n1c(COc2ccccc2)nc2ccccc21,47.7%
24,N#Cc1nc(Cc2ccccc2)oc1NCCc1ccccc1,36.6%
25,O=C1CSC(=S)N1c1ccc(O)cc1,59.4% (active)
26,O=C(CSc1ccc(-c2ccc(-n3cccn3)cc2)nn1)Nc1ccc([N+](=O)[O-])cc1,18.1%

row,Structure (SMILES),inhibition
1,Cn1c(=O)c(C(=O)Nc2ncccn2)c(O)c2ccccc21,60.2% (active)
2,CC(C)Sc1ncnc2c1cnn2-c1ccccc1,46.2%
3,C[C@@H]1C[C@@H]2O[C@H]2/C=C\C=C\C(=O)Cc2c(Cl)c(O)cc(O)c2C(=O)O1,66.2% (active)
4,COc1ccccc1C(=O)Nc1ccc(NC(=O)c2ccco2)c(C)c1,32.3%
5,Cc1ccc(O)c(NC(=O)c2cc(-c3ccco3)on2)c1,63.7% (active)
6,O=C(COc1ccccc1F)Nc1nc(-c2ccccn2)cs1,37.1%
7,O=C(NCc1ccc2c(c1)OCO2)c1c(O)nc2sccn2c1=O,38.4%
8,Cc1ccnc(Nc2nc3ccccc3s2)n1,27.6%
9,Oc1c(Cl)cc(Cl)c(Cl)c1Cc1c(O)c(Cl)cc(Cl)c1Cl,98.5% (active)
10,COc1ccccc1OCc1nc2ccccc2s1,43.2%
11,Cc1ccc2cccc(S(=O)(=O)N3CCN(c4ccccc4F)CC3)c2n1,47.8%
12,CN(C)c1ccnc2sc(C(=O)c3ccccc3)c(N)c12,53.6% (active)
13,CN=C1C=C/C(=N/N=c2\ccn(O)cc2C)C=C1C,57.2% (active)
14,O=C(CSc1ncnc2c1oc1ccccc12)NC1CCCC1,25.1%
15,Nc1c(-c2cccc(Cl)c2)cnn1-c1cccc([N+](=O)[O-])c1,52.1% (active)
16,CC(C)C(=O)N1CCN(CCN=CC2=C(O)CC(c3ccco3)CC2=O)CC1 (stereo unspecified),62.1% (active)
17,CCOC(=O)c1c(C)[nH]c(C(=O)COc2ccc3c(c2)OCO3)c1C,54.5% (active)
18,Cc1cc(C)nc(NC(=O)Nc2ccccc2C(F)(F)F)n1,34.8%
19,O=[N+]([O-])c1cccc(/C=N/Nc2ncc(Br)cn2)c1,33.4%
20,Oc1ccc(Br)cc1/C=N/Nc1ccccn1,43.2%
21,O=C(CC(O)(C(F)(F)F)C(F)(F)F)Nc1ccc(Cl)c(Cl)c1,99.8% (active)
22,CCCN(CC1CC1)C(=S)NC(=O)c1ccccc1Br,38.8%
23,CCc1cc(C(=O)Nc2nnc(C3CC3)s2)sc1C,40.9%
24,CCN(CC)c1ccc(/C=N/Nc2nc(C)cc(C)n2)c(O)c1,63% (active)
25,COc1cc(N2C(=O)CSC2=S)cc(OC)c1OC,35.6%
